# Active and inactive are the calls of the source. Rule for the calls: active = hit-call score of the fitted dose curve at least 0.9, where 1 is the maximum; inactive = score below 0.9.
# What was measured:
# [1] = ATG_ISRE_CIS: Attagene CIS-FACTORIAL HepG2 Assay for human Interferon Regulatory Factor 1 (IRF1) binding to an Interferon-Stimulated Response Element (ISRE) (AID 2282948); conditions: HepG2 ISRE cis-reporter (Attagene), mRNA transcription readout; actives raise or lower the signal
# In short: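 Multiplexed mRNA reporter readout in human liver HepG2 cells: cis-element-driven reporters transfected, compound added for 24 h, transcripts amplified, fluorescently labelled and sized by capillary electrophoresis; curve fitting bidirectional against DMSO.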
# [2] = ATG_M_32_CIS: Attagene CIS-FACTORIAL HepG2 Assay for M32 Transcription Factor (Internal Marker) (AID 2282949); conditions: HepG2 Attagene cis-factorial M32 reporter, mRNA; actives raise or lower the signal;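 note: background control marker of the multiplexed CIS panel rather than a real target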
# In short: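 HepG2 human liver cells transiently transfected with cis-promoter-driven multiple reporter transcription units, dosed 24 h. Reporter mRNA quantified by RT-PCR, FAM-labelled primer extension, HpaI digest and capillary electrophoresis; bidirectional fit versus DMSO baseline.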
# [3] = ATG_M_06_CIS: Attagene CIS-FACTORIAL HepG2 Assay for M06 Transcription Factor (Internal Marker) (AID 2282950); conditions: HepG2 Attagene CIS-FACTORIAL M06 internal marker reporter; actives raise or lower the signal
# In short: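 Terse: HepG2, transient MRTU transfection (FuGene 6), 24 h dosing; total RNA, oligo(dT) RT, PCR, FAM label, HpaI cut, capillary electrophoresis; bidirectional fit vs DMSO baseline; background-control endpoint.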
# [4] = target: Hypoxia-inducible factor 1-alpha (Homo sapiens) (UniProt Q16665); assay: ATG_HIF1a_CIS: Attagene CIS-FACTORIAL HepG2 Assay for human Hypoxia Inducible Factor 1 (HIF1A) (AID 2282951); conditions: HepG2 Attagene cis-factorial HIF1a reporter transcription; actives raise or lower the signal
# Chain of Hypoxia-inducible factor 1-alpha (Homo sapiens) (Q16665 whole entry, looked up): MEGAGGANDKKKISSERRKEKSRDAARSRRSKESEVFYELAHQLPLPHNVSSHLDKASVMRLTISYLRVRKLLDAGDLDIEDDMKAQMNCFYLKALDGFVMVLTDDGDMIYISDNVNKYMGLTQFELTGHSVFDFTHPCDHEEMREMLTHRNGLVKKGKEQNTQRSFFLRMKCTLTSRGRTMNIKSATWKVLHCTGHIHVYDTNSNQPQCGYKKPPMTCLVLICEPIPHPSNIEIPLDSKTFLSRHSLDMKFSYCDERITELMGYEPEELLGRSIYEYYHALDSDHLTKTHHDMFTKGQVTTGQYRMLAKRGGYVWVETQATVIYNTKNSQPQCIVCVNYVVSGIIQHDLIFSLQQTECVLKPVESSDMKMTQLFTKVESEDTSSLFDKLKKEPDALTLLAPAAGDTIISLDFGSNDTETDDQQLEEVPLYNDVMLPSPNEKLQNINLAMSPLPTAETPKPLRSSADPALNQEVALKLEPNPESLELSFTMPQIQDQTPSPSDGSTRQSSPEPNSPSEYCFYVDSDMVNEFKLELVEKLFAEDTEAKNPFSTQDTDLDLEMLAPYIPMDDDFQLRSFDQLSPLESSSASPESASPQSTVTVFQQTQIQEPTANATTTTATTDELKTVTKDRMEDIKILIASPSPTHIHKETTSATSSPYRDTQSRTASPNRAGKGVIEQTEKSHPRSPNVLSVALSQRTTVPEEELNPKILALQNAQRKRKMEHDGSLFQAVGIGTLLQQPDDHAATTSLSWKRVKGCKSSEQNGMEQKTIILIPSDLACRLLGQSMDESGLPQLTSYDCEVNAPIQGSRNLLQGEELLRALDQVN
# In short: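 After 24 h chemical exposure of reporter-transfected HepG2 cells, reporter cDNA was PCR-amplified, labelled by 6-FAM primer extension (2 min 95 C, 20 s 68 C, 10 min 72 C), HpaI-cut (2 h, 37 C) and analysed by CE.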
# [5] = target: Hepatocyte nuclear factor 6 (Homo sapiens) (UniProt Q9UBC0); assay: ATG_HNF6_CIS: Attagene CIS-FACTORIAL HepG2 Assay for human Hepatocyte Nuclear Factor 6 (HNF6) (AID 2282952); conditions: HepG2 Attagene cis-factorial HNF6 reporter transcription; actives raise or lower the signal
# Chain of Hepatocyte nuclear factor 6 (Homo sapiens) (Q9UBC0 whole entry, looked up, the tested form may be a part): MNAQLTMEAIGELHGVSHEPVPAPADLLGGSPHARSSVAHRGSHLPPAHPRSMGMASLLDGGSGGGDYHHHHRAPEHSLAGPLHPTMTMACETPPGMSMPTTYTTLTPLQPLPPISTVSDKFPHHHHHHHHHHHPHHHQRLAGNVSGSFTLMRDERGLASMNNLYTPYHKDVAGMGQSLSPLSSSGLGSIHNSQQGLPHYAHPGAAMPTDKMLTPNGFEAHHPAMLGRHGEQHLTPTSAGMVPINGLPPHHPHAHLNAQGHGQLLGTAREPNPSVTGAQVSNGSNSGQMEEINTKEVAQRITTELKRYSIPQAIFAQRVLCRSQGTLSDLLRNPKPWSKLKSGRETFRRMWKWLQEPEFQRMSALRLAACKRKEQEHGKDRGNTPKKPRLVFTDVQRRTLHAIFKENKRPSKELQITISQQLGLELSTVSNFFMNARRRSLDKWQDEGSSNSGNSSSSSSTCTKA
# In short: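 Using cis-element reporters in HepG2 liver cells, the assay tracks endogenous factor-driven transcription 24 h post-dosing. Signal comes from 6-FAM-labelled, HpaI-digested RT-PCR fragments, with gain or loss scored against DMSO.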
# [6] = ATG_MRE_CIS: Attagene CIS-FACTORIAL HepG2 Assay for human Metal Responsive Element (MRE) (AID 2282954); conditions: HepG2 MRE cis-reporter transcription, Attagene multiplex; actives raise or lower the signal
# In short: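 Measured here is mRNA induction from an MRE cis-element reporter in HepG2 after 24 h, quantified by fluorescence of labelled RT-PCR products on capillary electrophoresis; gain- and loss-of-signal fits use DMSO as baseline.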
# [7] = ATG_PBREM_CIS: Attagene CIS-FACTORIAL HepG2 Assay for human Phenobarbital-responsive Enhancer Module (PBREM) (AID 2282955); conditions: HepG2 PBREM cis-reporter, Attagene multiplexed transcription; actives raise or lower the signal
# In short: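 Measures endogenous factor action on a phenobarbital-responsive enhancer module. HepG2 transiently carrying cis reporters, 24 h treatment, mRNA read-out by RT-PCR plus capillary electrophoresis.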
# [8] = target: Paired box protein Pax-6 (Homo sapiens) (UniProt P26367); assay: ATG_Pax6_CIS: Attagene CIS-FACTORIAL HepG2 Assay for human Paired Box 6 (PAX6) (AID 2282956); conditions: HepG2 CIS-FACTORIAL PAX6 reporter transcription, RNA readout; actives raise or lower the signal
# Chain of Paired box protein Pax-6 (Homo sapiens) (P26367 whole entry, looked up): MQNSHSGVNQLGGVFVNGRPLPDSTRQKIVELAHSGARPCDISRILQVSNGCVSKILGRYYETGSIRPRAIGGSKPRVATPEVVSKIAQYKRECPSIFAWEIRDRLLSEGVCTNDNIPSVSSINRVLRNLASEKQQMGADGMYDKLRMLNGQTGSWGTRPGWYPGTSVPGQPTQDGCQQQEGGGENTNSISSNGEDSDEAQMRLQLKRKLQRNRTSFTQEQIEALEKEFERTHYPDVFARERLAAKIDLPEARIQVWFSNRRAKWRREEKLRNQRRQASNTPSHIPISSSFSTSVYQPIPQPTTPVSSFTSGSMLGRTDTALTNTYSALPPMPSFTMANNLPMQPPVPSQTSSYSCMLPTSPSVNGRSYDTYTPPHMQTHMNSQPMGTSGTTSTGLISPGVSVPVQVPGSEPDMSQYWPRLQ
# In short: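 Fluorescent RT-PCR products separated by capillary electrophoresis report PAX6-linked promoter mRNA in HepG2 cells 24 h post-dose. Curves fitted bidirectionally, DMSO as negative control.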
# [9] = ATG_PXRE_CIS: Attagene CIS-FACTORIAL HepG2 Assay for human Pregnane X Receptor Element (PXRE) (AID 2282957); conditions: HepG2 Attagene CIS-FACTORIAL PXRE reporter, mRNA; actives raise or lower the signal
# In short: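 Using HepG2 transfected with multiple reporter transcription units, endogenous factor-driven transcription was scored as reporter mRNA after 24 h exposure.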
# [10] = ATG_Sox_CIS: Attagene CIS-FACTORIAL HepG2 Assay for human SRY-box transcription factor (SOX) (AID 2282960); conditions: HepG2 Attagene cis-factorial SOX reporter, mRNA; actives raise or lower the signal
# In short: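 HepG2, cis reporter units, 24 h exposure. Reporter mRNA: RT-PCR → FAM labelling → HpaI → CE fluorescence. Bidirectional fit vs DMSO.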
# [11] = target: Transcription factor Sp1 (Homo sapiens) (UniProt P08047); assay: ATG_Sp1_CIS: Attagene CIS-FACTORIAL HepG2 Assay for human Specificity Protein 1 (Sp1) (AID 2282961); conditions: HepG2 Sp1 cis-reporter transcription, actives raise or lower the signal
# Chain of Transcription factor Sp1 (Homo sapiens) (P08047 whole entry, looked up, the tested form may be a part): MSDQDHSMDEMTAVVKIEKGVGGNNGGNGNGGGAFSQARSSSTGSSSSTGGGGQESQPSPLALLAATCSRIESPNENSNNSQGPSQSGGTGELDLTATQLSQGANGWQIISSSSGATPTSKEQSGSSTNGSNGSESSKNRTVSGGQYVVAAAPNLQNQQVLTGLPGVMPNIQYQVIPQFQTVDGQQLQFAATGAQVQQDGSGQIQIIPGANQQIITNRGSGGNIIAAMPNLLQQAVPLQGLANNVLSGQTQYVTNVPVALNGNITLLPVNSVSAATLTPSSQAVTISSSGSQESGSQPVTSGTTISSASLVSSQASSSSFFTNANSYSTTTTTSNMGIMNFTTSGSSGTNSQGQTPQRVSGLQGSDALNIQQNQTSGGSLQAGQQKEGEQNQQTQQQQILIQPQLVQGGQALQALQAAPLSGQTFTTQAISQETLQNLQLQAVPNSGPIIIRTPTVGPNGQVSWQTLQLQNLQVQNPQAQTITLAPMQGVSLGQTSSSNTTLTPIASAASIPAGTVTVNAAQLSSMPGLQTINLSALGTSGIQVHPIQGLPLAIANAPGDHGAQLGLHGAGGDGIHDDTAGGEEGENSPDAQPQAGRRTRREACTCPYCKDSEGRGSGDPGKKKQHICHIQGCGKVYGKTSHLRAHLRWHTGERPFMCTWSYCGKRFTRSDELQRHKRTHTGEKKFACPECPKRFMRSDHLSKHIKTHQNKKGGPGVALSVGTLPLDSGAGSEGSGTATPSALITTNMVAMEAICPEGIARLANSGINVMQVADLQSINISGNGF
# In short: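 Liver-derived HepG2 cells, cis-element reporter library, 24 h treatment; RNA isolated, cDNA amplified with reporter-specific primers, FAM-labeled fragments sized on capillary analyzer. DMSO baseline, bidirectional curve fit.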
# [12] = ATG_SREBP_CIS: Attagene CIS-FACTORIAL HepG2 Assay for human Sterol Regulatory Element Binding (SREBP) (AID 2282962); conditions: HepG2 Attagene cis-factorial SREBP reporter, mRNA; actives raise or lower the signal
# In short: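 Endogenous factor activity is measured in HepG2 through multiplexed reporter units under cis-element control. Following a 24 h incubation, reporter transcripts are reverse-transcribed, PCR-amplified and sized by capillary electrophoresis; activity is fitted in both directions relative to DMSO.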
# [13] = target: Signal transducer and activator of transcription 3 (Homo sapiens) (UniProt P40763); assay: ATG_STAT3_CIS: Attagene CIS-FACTORIAL HepG2 Assay for human Signal Transducer and Activator of Transcription 3 (STAT3) (AID 2282963); conditions: HepG2, Attagene cis-factorial STAT3 reporter transcription; actives raise or lower the signal
# Chain of Signal transducer and activator of transcription 3 (Homo sapiens) (P40763 whole entry, looked up, the tested form may be a part): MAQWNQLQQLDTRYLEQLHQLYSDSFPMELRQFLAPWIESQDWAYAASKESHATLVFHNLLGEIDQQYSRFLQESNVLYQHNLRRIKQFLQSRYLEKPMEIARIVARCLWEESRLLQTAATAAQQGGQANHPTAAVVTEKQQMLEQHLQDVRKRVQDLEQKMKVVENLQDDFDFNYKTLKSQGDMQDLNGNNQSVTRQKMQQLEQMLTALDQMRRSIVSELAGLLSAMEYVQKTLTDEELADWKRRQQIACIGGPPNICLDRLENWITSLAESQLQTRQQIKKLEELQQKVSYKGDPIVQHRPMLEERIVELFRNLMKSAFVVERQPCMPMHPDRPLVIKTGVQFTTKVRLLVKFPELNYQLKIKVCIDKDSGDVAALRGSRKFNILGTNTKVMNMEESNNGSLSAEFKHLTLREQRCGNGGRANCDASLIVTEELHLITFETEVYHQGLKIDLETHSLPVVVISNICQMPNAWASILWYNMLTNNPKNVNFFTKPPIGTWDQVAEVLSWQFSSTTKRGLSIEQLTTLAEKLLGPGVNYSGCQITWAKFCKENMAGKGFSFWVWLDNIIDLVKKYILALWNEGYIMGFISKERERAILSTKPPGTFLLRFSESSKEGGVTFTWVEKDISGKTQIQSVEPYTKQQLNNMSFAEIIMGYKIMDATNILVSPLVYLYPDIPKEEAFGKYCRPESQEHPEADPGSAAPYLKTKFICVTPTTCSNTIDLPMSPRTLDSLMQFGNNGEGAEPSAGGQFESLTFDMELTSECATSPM
# In short: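 Fluorescence intensity of 6-FAM-labelled reporter fragments, separated by capillary electrophoresis after RT-PCR, gave the signal. Cells were HepG2 transfected with cis-element reporter units and treated 24 h; fitting was bidirectional relative to DMSO.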
# [14] = ATG_TA_CIS: Attagene CIS-FACTORIAL HepG2 Assay for human TA Basal Promoter (AID 2282964); conditions: HepG2 Attagene CIS-factorial TA basal promoter reporter; actives raise or lower the signal
# In short: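 Transfected HepG2, 24 h compound exposure; RNA → RT-PCR → FAM primer extension → HpaI cut → CE fluorescence. Gain/loss-of-signal fitted against DMSO negative control. Background-control readout.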
# [15] = ATG_TCF_b_cat_CIS: Attagene CIS-FACTORIAL HepG2 Assay for human T-Cell-Factor with beta-catenin (TCF/b-cat) (AID 2282965); conditions: HepG2 TCF/beta-catenin cis-reporter transcription, actives raise or lower the signal
# In short: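 Cells of the HepG2 line carry transiently transfected reporter units whose promoters respond to endogenous factors. Twenty-four hours post-dosing, reporter mRNA induction is measured by fluorescent RT-PCR and capillary electrophoresis, with DMSO as baseline.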
# [16] = ATG_TGFb_CIS: Attagene CIS-FACTORIAL HepG2 Assay for human Transforming Growth Factor (TGF) (AID 2282967); conditions: HepG2 Attagene CIS TGFb reporter, mRNA transcription; actives raise or lower the signal
# In short: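 Readout: fluorescently labeled reporter cDNA fragments resolved by capillary electrophoresis after RT-PCR. Transfected HepG2 cells dosed for 24 h; endogenous TF activity at TGFB1-linked cis element; gain or loss fitted relative to DMSO.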
# [17] = ATG_PPRE_CIS: Attagene CIS-FACTORIAL HepG2 Assay for human Peroxisome Proliferator-activated Response Element (PPRE) (AID 2282958); conditions: HepG2 PPRE cis-element reporter, Attagene transcription factor profiling; actives raise or lower the signal
# In short: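 PPRE activity in HepG2: transient cis-reporter transfection, 24 h compound incubation, reporter mRNA by RT-PCR and CE fluorescence; gain/loss fitted against DMSO.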
# [18] = ATG_RORE_CIS: Attagene CIS-FACTORIAL HepG2 Assay for human RAR-related Orphan Receptor Element (RORE) (AID 2282959); conditions: HepG2 Attagene cis-factorial RORE reporter, mRNA; actives raise or lower the signal
# In short: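 A 24-hour exposure of transfected HepG2 hepatoma cells precedes RNA isolation and reporter RT-PCR. Labeled products are digested with HpaI and resolved by capillary electrophoresis, with gain or loss of signal scored relative to DMSO.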
# [19] = ATG_TAL_CIS: Attagene CIS-FACTORIAL HepG2 Assay for human TAL Basal Promoter (AID 2282966); conditions: HepG2 Attagene cis-factorial TAL promoter reporter; actives raise or lower the signal;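 note: background control endpoint measuring basal TAL promoter reporter mRNA not a specific factor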
# In short: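 After 24 hours of chemical exposure, transfected HepG2 cells yielded RNA that was converted to 6-FAM-labelled, HpaI-digested reporter fragments for capillary electrophoresis. Values derive from bidirectional fitting against DMSO controls.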
structure (smiles),measurement,setting,value
CC(C)O.CC(C)O.OCCN(CCO)CCO.OCCN(CCO)CCO.[Ti],outcome,[1],inactive
same,outcome,[2],inactive
same,outcome,[3],inactive
same,outcome,[4],inactive
same,outcome,[5],inactive
same,outcome,[6],inactive
same,outcome,[7],inactive
same,outcome,[8],inactive
same,outcome,[9],inactive
same,outcome,[10],inactive
same,outcome,[11],inactive
same,outcome,[12],inactive
same,outcome,[13],inactive
same,outcome,[14],inactive
same,outcome,[15],inactive
same,outcome,[16],inactive
Cc1cccc(C)c1NC(=O)CN1CCCC1=O,outcome,[1],inactive
same,outcome,[2],inactive
same,outcome,[3],inactive
same,outcome,[4],inactive
same,outcome,[5],inactive
same,outcome,[6],inactive
same,outcome,[8],inactive
same,AC50,[9],100 µM (active)
same,outcome,[17],inactive
same,outcome,[18],inactive
same,outcome,[10],inactive
same,outcome,[12],inactive
same,outcome,[13],inactive
same,outcome,[14],inactive
same,outcome,[15],inactive
same,outcome,[19],inactive
same,outcome,[16],inactive
CCC[N+](CCC)(CCC)CCC,outcome,[1],inactive
same,outcome,[2],inactive
same,outcome,[3],inactive
same,outcome,[4],inactive
same,outcome,[5],inactive
same,outcome,[6],inactive
same,outcome,[7],inactive
same,outcome,[8],inactive
same,outcome,[9],inactive
same,outcome,[17],inactive
same,outcome,[18],inactive
same,outcome,[10],inactive
same,outcome,[11],inactive
same,outcome,[12],inactive
same,outcome,[13],inactive
same,outcome,[14],inactive
same,outcome,[15],inactive
same,outcome,[19],inactive
same,outcome,[16],inactive
N#CS,outcome,[1],inactive
same,outcome,[2],inactive
same,outcome,[3],inactive
same,outcome,[4],inactive
same,outcome,[5],inactive
same,outcome,[6],inactive
same,outcome,[8],inactive
same,outcome,[9],inactive
same,outcome,[18],inactive
same,outcome,[10],inactive
same,outcome,[11],inactive
same,outcome,[12],inactive
same,outcome,[13],inactive
same,outcome,[14],inactive
same,outcome,[15],inactive
same,outcome,[19],inactive
same,outcome,[16],inactive
NC(=O)c1ccc(N)nc1,outcome,[1],inactive
same,outcome,[2],inactive
same,outcome,[3],inactive
same,outcome,[4],inactive
same,outcome,[5],inactive
same,outcome,[6],inactive
same,outcome,[7],inactive
same,outcome,[8],inactive
same,outcome,[9],inactive
same,outcome,[18],inactive
same,outcome,[10],inactive
same,outcome,[11],inactive
same,outcome,[12],inactive
same,outcome,[13],inactive
same,outcome,[15],inactive
same,outcome,[19],inactive
same,outcome,[16],inactive
Oc1ccc(Cc2ccc(O)cc2)cc1,outcome,[1],inactive
same,outcome,[2],inactive
same,outcome,[3],inactive
same,outcome,[4],inactive
same,outcome,[5],inactive
same,outcome,[6],inactive
same,outcome,[7],inactive
same,outcome,[8],inactive
same,AC50,[9],61.6 µM (active)
same,AC50,[17],38.8 µM (active)
same,outcome,[18],inactive
same,outcome,[10],inactive
same,outcome,[12],inactive
same,outcome,[13],inactive
same,outcome,[14],inactive
same,outcome,[15],inactive
same,outcome,[19],inactive
same,outcome,[16],inactive
Cc1ccccc1OP(=O)(Oc1ccccc1C)Oc1ccccc1C,AC50,[1],7 µM (active)
same,outcome,[2],inactive
same,outcome,[3],inactive
same,outcome,[4],inactive
same,outcome,[5],inactive
same,AC50,[6],10.8 µM (active)
same,outcome,[7],inactive
same,outcome,[8],inactive
same,AC50,[9],0.0902 µM (active)
same,outcome,[17],inactive
same,outcome,[18],inactive
same,outcome,[10],inactive
same,AC50,[11],71.8 µM (active)
same,outcome,[12],inactive
same,outcome,[13],inactive
same,outcome,[14],inactive
same,outcome,[15],inactive
same,outcome,[19],inactive
